Compound activity from PubChem BioAssay.
RGS4 inhibitor – inhibitors of human regulator of G protein signaling 4; P49798; Transcreener GDP fluorescence polarization, RGS4-accelerated GTP hydrolysis; Potency, µM (titrated, usually from 114 µM), actives largely listed as inhibitors; 0.039% of 390,000 active; note: nearly all actives have a fitted effect of over 75% in size
Target sequence (P49798 whole entry, looked up): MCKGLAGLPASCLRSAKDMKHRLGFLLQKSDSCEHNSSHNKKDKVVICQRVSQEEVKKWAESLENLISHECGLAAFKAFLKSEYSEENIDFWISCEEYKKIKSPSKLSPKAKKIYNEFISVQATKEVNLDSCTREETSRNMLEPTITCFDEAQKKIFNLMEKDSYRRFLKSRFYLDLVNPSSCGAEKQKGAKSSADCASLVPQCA
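MLSMR compounds (23 nl, pin-transferred) preincubated 10 min at room temperature with a 500nM (2x) first reagent, then RGS4 at 900nM (2x) plus Transcreener GDP mix added; fluorescence polarization (620/688 nm) read before and after 90 min at 30 °C.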
HEK293 tox – cytotoxic in the GLP-1 receptor inverse agonist counter-screen. 0.13% of 410,000 active. HEK293 cAMP-luciferase reporter cells, luminescence, 24 h. Potency, µM (highest dose often 38.3 µM), hits mostly inhibitors;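 note: loss of luciferase light is scored as toxicity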
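A 23 nL compound transfer followed 12 hours of cell culture at 37 deg C; exposure then lasted 24 hr. Luciferase assay detection reagent was dispensed and plates read for luminescence after a 12 min room-temperature wait.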
GLP-1R inv ag – acts as inverse agonist at human GLP-1 receptor | P43220 | HEK293 GLP-1R CRE-luciferase, luminescence, 24 h; GLP-1R form is constitutively active | Potency, µM (top dose mostly 38.3 µM), actives largely listed as inhibitors | 1.6% of 410,000 active; note: nearly all actives have a fitted effect of over 55% in size
Target sequence (P43220 whole entry, looked up): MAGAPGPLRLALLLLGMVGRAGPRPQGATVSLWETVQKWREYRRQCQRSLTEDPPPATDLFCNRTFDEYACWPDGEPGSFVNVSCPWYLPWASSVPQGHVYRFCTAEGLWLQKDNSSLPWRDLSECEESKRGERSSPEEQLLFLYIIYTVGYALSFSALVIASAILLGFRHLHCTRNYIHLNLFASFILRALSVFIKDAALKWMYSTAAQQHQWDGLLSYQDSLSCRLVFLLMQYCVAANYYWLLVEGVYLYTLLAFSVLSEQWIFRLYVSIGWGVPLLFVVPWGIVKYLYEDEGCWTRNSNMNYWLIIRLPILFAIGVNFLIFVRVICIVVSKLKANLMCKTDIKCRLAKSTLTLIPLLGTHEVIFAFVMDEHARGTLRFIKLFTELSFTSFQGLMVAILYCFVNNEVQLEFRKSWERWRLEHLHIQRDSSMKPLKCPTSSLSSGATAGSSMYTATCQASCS
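HEK293 cells stably co-expressing a cAMP-responsive luciferase reporter and constitutively active GLP-1R were seeded, incubated 12 h, then exposed to compounds for 24 h at 37 C. Luminescence was read 12 min after detection reagent; inverse agonists lower signal.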
PTHR1 agonist – PTHR1 (human) receptor agonism; Q03431; HEK293 GP2 PTHR1 cells, GloSensor cAMP luminescence, 1 h; Potency, µM (highest dose often 115 µM), hits mostly activators; 0.075% of 410,000 active; AID 743266; note: nearly all actives have a fitted effect of over 55% in size
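HEK-293-derived GP2 cells expressing PTHR1 and a GloSensor cAMP reporter, 3,000/well, plated overnight, given luciferin plus IBMX (each 0.5 mM as added) for 1 h at 37 °C, then compound for 1 h at 37 °C. Luminescence was read after 15 min at room temperature.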
GLP-1R agonist – activates the human GLP-1 receptor; P43220; HEK293 GLP-1R CRE-luciferase, luminescence, 4-6 h; cells express a hypersensitive GLP-1R form; Potency, µM (highest dose often 45.6 µM), hits mostly activators; 0.007% of 380,000 active
Large screens that a line does not name were inactive; ! = not active in a repeat. The list is not random: actives were taken first. Their share in the collection is about 1.7%. Calls come from the whole dose curve; as a rule, active = well fitted curve in the direction sought with a large enough effect; inconclusive = small, poorly fitted or top-dose-only effect, or another doubt; inactive = no such curve, though single readings can be large; an effect the other way counts as inactive or inconclusive.

Oc1ccccc1N=N/C(=N/Nc1ccccc1O)c1ccccc1	none
CC(=O)N1CCCc2cc(S(=O)(=O)N3CCC(C(=O)NCc4ccccc4)CC3)ccc21	none (no result: GLP-1R agonist)
N#C/C(N=Nc1ccccc1O)=N\Nc1ccccc1O	RGS4 inhibitor inconclusive, HEK293 tox 10µM, GLP-1R inv ag inconclusive
COc1ccc(OC)c(NC(=O)NNC(=O)CCCOc2ccc(Cl)cc2C)c1	GLP-1R inv ag 10µM
Cc1ccc(NC(=O)c2cc(S(=O)(=O)NC3CCCCC3)ccc2F)cc1Cl	GLP-1R inv ag 7.94µM (no result: GLP-1R agonist)
Clc1cc2cccnc2c2ncccc12	HEK293 tox inconclusive, GLP-1R inv ag 4.47µM
N#Cc1c(NC(=O)/C=C/C(=O)O)sc2c1CCN(Cc1ccccc1)C2	none
CCOC(=O)c1cccc(NC(=O)C2=C(C)C(=O)OC23CCCCC3)c1	none (no result: GLP-1R agonist)
COc1nnc(-c2ccc(N3CCCCC3)c(NC(=O)c3ccccc3Cl)c2)c2ccccc12	GLP-1R inv ag 3.5µM (no result: GLP-1R agonist)
C=CCc1cc(OC)ccc1OCCOCCN1CCc2ccccc2C1	GLP-1R inv ag 10µM
Cc1ccc(CNC(=O)c2c(-c3ccccc3)sc3ccccc23)o1	GLP-1R inv ag 5µM
O=C(Nc1ccc(S(=O)(=O)N2CCCC2)cc1)Nc1ccc(F)cc1F	GLP-1R inv ag inconclusive
O=C(NCCc1ccccc1)C(=O)NCC(c1ccco1)S(=O)(=O)c1cccs1 (stereo not given)	none (no result: GLP-1R agonist)
COc1cc([C@@H]2c3cc4c(cc3[C@@H](O[C@@H]3O[C@H]5CO[C@H](C)O[C@H]5[C@H](O)[C@@H]3O)[C@H]3COC(=O)[C@H]23)OCO4)cc(OC)c1OP(=O)(O)O	none (no result: RGS4 inhibitor, HEK293 tox, GLP-1R inv ag, PTHR1 agonist)
O=C(Nc1ccccc1Sc1ccccc1)c1ccc(F)cc1	GLP-1R inv ag 5µM
Cc1ccc(Cl)cc1NC1=C/C(=N\S(=O)(=O)c2cccs2)c2ccccc2C1=O	HEK293 tox inconclusive, GLP-1R inv ag 1µM!
COc1cccc(-c2nc(SCc3cc(=O)c4cc(Cl)ccc4[nH]3)n[nH]2)c1	none (no result: GLP-1R agonist)
CN(CC(=O)Nc1ccc(F)cc1)C(=O)COc1ccc(C(=O)c2ccccc2)cc1	GLP-1R inv ag 10µM
O=C(CSc1nnc(COc2ccc(Cl)cc2)o1)N1c2ccccc2CCc2ccccc21	HEK293 tox inconclusive, GLP-1R inv ag 3.55µM
S=C(Nc1ccc(Cl)cc1)NC1CC2CCCC(C1)N2C1CCCC1 (stereo not given)	HEK293 tox inconclusive, GLP-1R inv ag 8.9µM, PTHR1 agonist inconclusive
C/C(=N\NC(=O)CN1CCCCC1)c1ccccc1O	GLP-1R inv ag inconclusive
O=C(NCc1ccccc1)c1cccc(NC(=O)c2ccccc2)c1	GLP-1R inv ag 8.9µM
O=S(=O)(c1ccc(Cl)cc1)c1nc(-c2ccco2)oc1SCc1ccccc1F	RGS4 inhibitor inconclusive, GLP-1R inv ag inconclusive (no result: GLP-1R agonist)
CCOc1cc(N2CCOCC2)c(OCC)cc1NC(=O)CN1CCc2ccccc2C1	GLP-1R inv ag 4.5µM
COCCCNC(=O)CCCN1C(=O)CCn2nc(-c3cccn3C)cc21	none (no result: GLP-1R agonist)
CCNCc1cc(Cl)c(OCc2ccccc2)c(OCC)c1	GLP-1R inv ag inconclusive
NNC(=O)CSc1cccc2cccnc12	none
CN(Cc1ccccc1)C(=O)c1cc2ccccc2o1	none
O=C(CSc1ncccn1)NC(=O)NC1CCCC1	none (no result: RGS4 inhibitor)
CC(C)Cn1cc(NC(=O)NCc2cccc(Cl)c2)c2ccccc2c1=O	none
Cc1cccc(/C=N/NC(=O)c2cccc(NC(=O)c3ccccc3)c2)n1	none
Cc1nn(C(C)(C)C)c(OC(=O)c2ccc3c(c2)OCO3)c1Sc1ccccc1	GLP-1R inv ag 4.5µM
Cc1ccc(C(=O)Nc2ccc3c(c2)N(C)C(=O)c2ccccc2S3)cc1F	HEK293 tox inconclusive, GLP-1R inv ag 1.8µM (no result: GLP-1R agonist)
COc1ccc(C(=O)C2CCCN(Cc3cc(C)c(O)c(C)c3)C2)c(OC)c1 (stereo not given)	GLP-1R inv ag 4.5µM
COc1ccc(NC(=O)Nc2c(O)ccc3ccccc23)cc1	RGS4 inhibitor inconclusive
Cc1ccccc1Cn1nc(C)c(NC(=O)c2cc(CC(C)C)on2)c1C	GLP-1R inv ag inconclusive
CC(=O)n1cc(Nc2ccccc2C(=O)O)c2ccccc21	none
CCOc1ccc(C(=O)Nc2nnc(SCC(=O)NCC3CCCO3)s2)cc1 (stereo not given)	GLP-1R inv ag 2µM
CC(c1cccs1)N(C)Cc1nc(CCc2ccccc2)no1 (stereo not given)	GLP-1R inv ag 10µM
Cc1ccc2c(c1)c1c(n2CC(O)Cn2c(C)nc3ccccc32)/C(=N\O)CCC1 (stereo not given)	HEK293 tox inconclusive, GLP-1R inv ag 10µM
CCOc1ccc(Nc2nc(C)c(NC(=O)c3cccc(OC)c3)c(Nc3ccc(OCC)cc3)n2)cc1	GLP-1R inv ag inconclusive
Fc1ccccc1NC(=S)N/N=C/c1ccccc1Br	HEK293 tox 5.6µM, GLP-1R inv ag inconclusive
CCc1ccccc1NNC(=O)c1snnc1C	HEK293 tox inconclusive, GLP-1R inv ag 10µM
O=C(CSc1nnc(Cc2cccs2)n1Cc1ccco1)Nc1ccc(Cl)cc1Cl	GLP-1R inv ag inconclusive, PTHR1 agonist inconclusive
Cc1cc(Nc2cccc(C(F)(F)F)c2)nc2ccc(NC(=O)c3cncc(Br)c3)cc12	GLP-1R inv ag inconclusive (no result: GLP-1R agonist)
Cc1cc(=O)[nH]c(SCC(=O)N2CCN(C(c3ccccc3)c3ccccc3)CC2)n1	GLP-1R inv ag 5.6µM
CC1(C(=O)NCc2ccccc2)CCC(=O)N1C1CC1 (stereo not given)	none (no result: RGS4 inhibitor)
CCCCC(=O)NCc1nc2cccnc2n1Cc1ccc(OC)cc1	none (no result: GLP-1R agonist)
CCSc1ccccc1C(=O)Nc1ccc(-c2nc3ccccc3s2)c(O)c1	none (no result: GLP-1R agonist)
O=C1CC(N(CCc2ccccc2)C(=S)Nc2ccccc2)C(=O)N1c1ccc(Br)cc1 (stereo not given)	HEK293 tox inconclusive, GLP-1R inv ag inconclusive
CCSc1nc2ccccc2c(OCc2ccc(Cl)cc2)c1C(=O)OC	GLP-1R inv ag 22µM (no result: GLP-1R agonist)
CCOc1ccc(C(=O)c2cn(CC(=O)Nc3ccc(C)c(C)c3)c3ccc(OCC)cc3c2=O)cc1	none
CCc1nc2ccccc2n1CCCCOc1ccc(Cl)cc1	GLP-1R inv ag inconclusive (no result: GLP-1R agonist)
Cc1ccc(S(=O)(=O)N2CCCCC2C(=O)Nc2ccc(N(C)C)cc2)cc1 (stereo not given)	GLP-1R inv ag 7.1µM
CC(=O)Nc1cc(C(=O)Nc2ccc3c(c2)N(C)C(=O)c2ccccc2S3)ccc1C	GLP-1R inv ag inconclusive (no result: GLP-1R agonist)
Cc1ccc(Cn2c(/C=C/c3ccco3)nc3ccccc32)cc1	GLP-1R inv ag 11µM
